# Data: PMC4631838
# Experiments:
# Test in all cases: cross-link between two proteins; cross-linking mass spectrometry
# [1] = biological target: DNA-directed RNA polymerases I, II, and III subunit RPABC2 (UniProt P20435)
# [2] = biological target: DNA-directed RNA polymerase II subunit RPB7 (UniProt P34087)
# [3] = biological target: DNA-directed RNA polymerase II subunit RPB11 (UniProt P38902)
# [4] = biological target: DNA-directed RNA polymerase II subunit RPB9 (UniProt P27999)
# [5] = biological target: DNA-directed RNA polymerases I, II, and III subunit RPABC1 (UniProt P20434)
# DNA-directed RNA polymerases I, II, and III subunit RPABC1, sequence (P20434 whole entry): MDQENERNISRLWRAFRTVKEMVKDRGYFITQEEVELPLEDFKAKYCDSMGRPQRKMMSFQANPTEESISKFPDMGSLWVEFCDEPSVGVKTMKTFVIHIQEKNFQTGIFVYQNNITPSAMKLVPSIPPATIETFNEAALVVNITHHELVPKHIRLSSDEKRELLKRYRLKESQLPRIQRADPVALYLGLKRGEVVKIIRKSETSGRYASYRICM
# [6] = biological target: DNA-directed RNA polymerases I, II, and III subunit RPABC3 (UniProt P20436)
# DNA-directed RNA polymerases I, II, and III subunit RPABC3, sequence (P20436 whole entry): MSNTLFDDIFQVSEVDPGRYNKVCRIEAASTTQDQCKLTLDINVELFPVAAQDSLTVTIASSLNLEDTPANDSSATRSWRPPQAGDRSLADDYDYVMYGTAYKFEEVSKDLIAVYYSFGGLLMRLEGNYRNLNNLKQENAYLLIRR
# [7] = biological target: DNA-directed RNA polymerase II subunit RPB3 (UniProt P16370)
# DNA-directed RNA polymerase II subunit RPB3, sequence (P16370 whole entry): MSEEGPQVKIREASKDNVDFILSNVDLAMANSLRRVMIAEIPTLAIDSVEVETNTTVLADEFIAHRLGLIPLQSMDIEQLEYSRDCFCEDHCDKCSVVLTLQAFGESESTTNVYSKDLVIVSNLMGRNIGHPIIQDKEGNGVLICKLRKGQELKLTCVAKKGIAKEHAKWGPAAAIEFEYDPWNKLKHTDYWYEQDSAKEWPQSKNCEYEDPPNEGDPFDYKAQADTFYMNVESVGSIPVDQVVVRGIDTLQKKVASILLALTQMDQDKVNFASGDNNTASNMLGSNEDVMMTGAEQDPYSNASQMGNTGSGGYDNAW
# DNA-directed RNA polymerase II subunit RPB1, P04050, sequence (P04050 whole entry): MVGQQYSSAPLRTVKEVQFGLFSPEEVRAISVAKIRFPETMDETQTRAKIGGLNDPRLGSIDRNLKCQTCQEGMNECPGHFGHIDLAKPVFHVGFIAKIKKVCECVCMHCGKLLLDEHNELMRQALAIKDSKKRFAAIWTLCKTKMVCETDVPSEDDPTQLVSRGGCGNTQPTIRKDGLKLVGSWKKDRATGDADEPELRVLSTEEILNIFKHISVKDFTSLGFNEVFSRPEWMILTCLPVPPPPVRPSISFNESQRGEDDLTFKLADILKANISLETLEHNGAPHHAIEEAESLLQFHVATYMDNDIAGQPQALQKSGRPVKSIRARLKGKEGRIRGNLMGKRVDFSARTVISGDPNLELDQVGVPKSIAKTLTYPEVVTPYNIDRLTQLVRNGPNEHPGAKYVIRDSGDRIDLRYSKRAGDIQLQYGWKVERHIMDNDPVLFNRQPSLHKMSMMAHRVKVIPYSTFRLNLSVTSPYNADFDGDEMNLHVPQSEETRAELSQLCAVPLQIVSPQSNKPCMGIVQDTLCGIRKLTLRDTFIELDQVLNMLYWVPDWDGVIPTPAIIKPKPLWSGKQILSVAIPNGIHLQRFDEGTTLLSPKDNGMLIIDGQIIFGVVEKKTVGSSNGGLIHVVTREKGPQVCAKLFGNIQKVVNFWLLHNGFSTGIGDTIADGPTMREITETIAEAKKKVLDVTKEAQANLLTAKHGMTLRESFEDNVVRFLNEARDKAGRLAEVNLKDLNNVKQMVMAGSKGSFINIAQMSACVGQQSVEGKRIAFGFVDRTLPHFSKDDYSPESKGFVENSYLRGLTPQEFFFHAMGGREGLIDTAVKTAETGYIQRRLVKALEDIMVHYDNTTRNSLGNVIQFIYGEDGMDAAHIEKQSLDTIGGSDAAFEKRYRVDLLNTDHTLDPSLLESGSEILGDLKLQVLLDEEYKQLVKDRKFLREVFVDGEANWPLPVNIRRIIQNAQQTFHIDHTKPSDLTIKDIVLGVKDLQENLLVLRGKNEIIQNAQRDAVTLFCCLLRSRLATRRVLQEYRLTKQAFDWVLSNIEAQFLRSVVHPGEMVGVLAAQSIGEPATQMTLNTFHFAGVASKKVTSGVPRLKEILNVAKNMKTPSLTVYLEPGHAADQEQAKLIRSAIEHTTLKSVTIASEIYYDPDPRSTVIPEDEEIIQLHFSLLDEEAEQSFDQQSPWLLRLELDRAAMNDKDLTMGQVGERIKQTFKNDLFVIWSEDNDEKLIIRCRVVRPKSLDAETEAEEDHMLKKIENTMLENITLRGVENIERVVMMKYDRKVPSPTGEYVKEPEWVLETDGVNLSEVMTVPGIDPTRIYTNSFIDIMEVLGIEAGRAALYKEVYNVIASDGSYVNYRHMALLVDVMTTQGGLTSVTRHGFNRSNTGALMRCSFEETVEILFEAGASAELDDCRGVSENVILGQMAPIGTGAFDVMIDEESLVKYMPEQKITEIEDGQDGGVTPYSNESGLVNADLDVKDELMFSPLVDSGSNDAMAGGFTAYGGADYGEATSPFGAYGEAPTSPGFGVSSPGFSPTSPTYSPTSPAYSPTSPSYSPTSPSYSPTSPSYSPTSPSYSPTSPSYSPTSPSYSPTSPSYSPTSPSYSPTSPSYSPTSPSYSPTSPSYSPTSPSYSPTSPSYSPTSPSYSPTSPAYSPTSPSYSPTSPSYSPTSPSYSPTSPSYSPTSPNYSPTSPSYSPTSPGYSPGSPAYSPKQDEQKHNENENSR
# DNA-directed RNA polymerases I, II, and III subunit RPABC2, sequence (P20435 whole entry): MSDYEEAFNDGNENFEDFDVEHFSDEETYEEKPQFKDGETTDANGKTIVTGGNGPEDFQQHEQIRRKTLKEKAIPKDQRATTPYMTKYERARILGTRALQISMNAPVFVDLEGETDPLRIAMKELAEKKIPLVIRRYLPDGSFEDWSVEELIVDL
# DNA-directed RNA polymerase II subunit RPB2, P08518, sequence (P08518 whole entry): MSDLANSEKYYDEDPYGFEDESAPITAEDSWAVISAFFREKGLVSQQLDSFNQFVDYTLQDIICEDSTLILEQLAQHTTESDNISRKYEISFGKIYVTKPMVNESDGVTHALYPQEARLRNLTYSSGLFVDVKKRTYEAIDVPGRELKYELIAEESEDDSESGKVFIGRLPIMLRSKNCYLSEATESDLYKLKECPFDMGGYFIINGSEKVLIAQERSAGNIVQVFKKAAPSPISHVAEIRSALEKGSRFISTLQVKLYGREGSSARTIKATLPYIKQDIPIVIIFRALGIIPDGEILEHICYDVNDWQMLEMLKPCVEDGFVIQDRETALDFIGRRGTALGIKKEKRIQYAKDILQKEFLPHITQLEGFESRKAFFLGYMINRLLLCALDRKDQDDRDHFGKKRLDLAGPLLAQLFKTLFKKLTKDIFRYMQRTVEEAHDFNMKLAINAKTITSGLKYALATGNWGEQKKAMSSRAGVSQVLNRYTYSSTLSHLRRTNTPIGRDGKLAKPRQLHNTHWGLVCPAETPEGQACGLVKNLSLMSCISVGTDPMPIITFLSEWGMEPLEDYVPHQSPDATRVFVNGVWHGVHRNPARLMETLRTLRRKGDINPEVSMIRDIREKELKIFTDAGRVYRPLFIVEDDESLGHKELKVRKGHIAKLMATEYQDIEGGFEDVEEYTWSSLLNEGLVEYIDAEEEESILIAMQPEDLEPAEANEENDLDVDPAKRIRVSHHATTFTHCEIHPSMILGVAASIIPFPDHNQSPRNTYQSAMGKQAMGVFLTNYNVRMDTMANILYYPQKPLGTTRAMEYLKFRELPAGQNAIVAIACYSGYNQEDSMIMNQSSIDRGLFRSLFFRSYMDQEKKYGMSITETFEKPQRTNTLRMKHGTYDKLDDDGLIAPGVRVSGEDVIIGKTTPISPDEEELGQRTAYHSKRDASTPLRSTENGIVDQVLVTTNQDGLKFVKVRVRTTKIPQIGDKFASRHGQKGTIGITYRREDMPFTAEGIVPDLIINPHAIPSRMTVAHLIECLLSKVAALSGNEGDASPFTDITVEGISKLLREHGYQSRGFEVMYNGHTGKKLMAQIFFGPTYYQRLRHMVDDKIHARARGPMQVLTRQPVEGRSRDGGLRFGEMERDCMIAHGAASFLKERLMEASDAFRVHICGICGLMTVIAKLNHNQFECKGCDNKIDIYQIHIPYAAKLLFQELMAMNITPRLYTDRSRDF
# DNA-directed RNA polymerase II subunit RPB9, sequence (P27999 whole entry): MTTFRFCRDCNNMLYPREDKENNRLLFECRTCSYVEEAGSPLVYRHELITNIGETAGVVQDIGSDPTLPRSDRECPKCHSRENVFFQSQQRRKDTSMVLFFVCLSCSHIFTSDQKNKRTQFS
# DNA-directed RNA polymerase II subunit RPB11, sequence (P38902 whole entry): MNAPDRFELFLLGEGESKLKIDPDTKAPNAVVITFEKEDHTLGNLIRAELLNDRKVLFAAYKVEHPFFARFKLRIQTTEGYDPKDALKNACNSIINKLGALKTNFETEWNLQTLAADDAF
# DNA-directed RNA polymerase II subunit RPB7, sequence (P34087 whole entry): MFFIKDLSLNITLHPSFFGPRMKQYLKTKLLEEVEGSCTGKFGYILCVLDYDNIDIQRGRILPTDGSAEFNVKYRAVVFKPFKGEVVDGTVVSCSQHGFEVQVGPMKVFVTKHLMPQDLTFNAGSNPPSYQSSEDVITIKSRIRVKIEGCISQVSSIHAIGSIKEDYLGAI
substance,measurement,setting,value
"DNA-directed RNA polymerases I, II, and III subunit RPABC1, P20434",listed as a hit,[1],yes
"DNA-directed RNA polymerase II subunit RPB4, P20433",listed as a hit,[2],yes
"DNA-directed RNA polymerase II subunit RPB1, P04050",listed as a hit,[3],yes
same,listed as a hit,[4],yes
same,listed as a hit,[5],yes
same,listed as a hit,[1],yes
same,listed as a hit,[6],yes
"DNA-directed RNA polymerase II subunit RPB2, P08518",listed as a hit,[7],yes
